Results reported in PubChem BioAssay AID1159606 (Sanford-Burnham Center for Chemical Genomics, 2016).
Among all 360,000 compounds or so, about 7,300 (2%) were called active. The list comes from a sample in which actives are over-represented; it also holds similar structures and randomly drawn compounds. Values without a mark were called inactive. Cut-off read from the data, not from the text of the source: active = inhibition above about 50%; inactive = the rest.

Test: blockers of TWEAK-induced Fn14 reporter activity – luciferase reporter cells, uHTS, primary screen (AID 1159606)
Conditions: TWEAK-stimulated Fn14 reporter cells, luciferase luminescence, 8 h; at 10 µM; hits give high values

| SMILES | inhibition |
| --- | --- |
| O=C1C2C3C=CC(C4CC34)C2C(=O)N1c1nccs1 (stereo not given) | 17.6% |
| CC(C)(C)c1cc(NC(=O)NN2CCOCC2)nn1-c1c(Cl)cc(Cl)cc1Cl | 4.79% |
| O=C(NCc1cccnc1)c1cc(C2CCCN(C(=O)C3CCCCC3)C2)on1 (stereo not given) | -5.87% |
| COc1ccc(-c2cn3ccc(C)cc3n2)cc1 | 81.6% (active) |
| CC(=O)c1c(C)[nH]c(C(=O)COC(=O)c2cccc(S(=O)(=O)N(C)c3ccccc3)c2)c1C | 101% (active) |
| Cc1ccc2nc(NC(=O)C3CCN(S(=O)(=O)c4ccc5c(c4)oc(=O)n5C)CC3)sc2c1 | 61.3% (active) |
| O=C1c2ccccc2C(Nc2ccc3c(c2)OCCO3)N1Cc1ccco1 (stereo not given) | 70.9% (active) |
| COc1ccc(Sc2ccc(NC(=O)c3cccc(Cl)c3)cc2C#N)cc1 | 26.3% |
| CCCCNc1c(-c2cccc(Sc3ccc(OC)cc3)c2)nc2ccccn12 | 53.7% (active) |
| O=C(OC1CC2CC1[C@H]1CCCCN1C2=O)N1CCOCC1 (stereo not given in full) | 24.2% |
| CCCCCc1c(-c2cccc(Br)c2)ncn1CCc1ccccc1OC | -2.04% |
| Cc1cccc(C)c1NC(=O)CNC(=O)c1ccc(N2CCOCC2)c([N+](=O)[O-])c1 | 8.19% |
| CC(C)(C)C1C/C(=C/c2ccco2)C(=O)/C(=C/c2ccco2)C1 (stereo not given) | 9.75% |
| CCCc1[nH]nc2c1C(c1ccc(Br)s1)C(C#N)=C(N)O2 (stereo not given) | 30.2% |
| CC(NC(=O)CCC(=O)N1CCN(S(=O)(=O)c2ccc(Cl)cc2)CC1)c1ccccc1 (stereo not given) | 4.74% |
| COc1ccc(CNc2nnnn2C)cc1 | 2.29% |
| CC(=O)c1ccc(N2CCN(CC(O)c3ccccc3)CC2)cc1 (stereo not given) | 15.1% |
| CC(C)(C)Oc1ccccc1Nc1nc(NCCO)nc(N2CCCC2)n1 | -8.68% |
| O=C(COc1ccc(S(=O)(=O)NCCc2ccccc2)cc1)N1CCCC1 | 11.6% |
| Cc1nc(Nc2ccc3c(c2)OCCO3)c2nnn(Cc3ccccc3Cl)c2n1 | 94.4% (active) |

| SMILES | inhibition |
| --- | --- |
| COC(=O)C1=C(C(=O)OC)[C@@H]2N(C)c3ccccc3[C@@]23C[C@@H](C(=O)OC)N(C(C)=O)C3=N1 | -3.56% |
| CCN1C(=O)/C(=C2\SC(N3CCCCC3)=NC2=O)c2ccccc21 | -25.1% |
| O=C(/C=C/[C@H]1O[C@@H](n2ccc(=O)[nH]c2=O)[C@H](O)[C@@H]1O)NCc1ccccn1 | 9.38% |
| COc1cc(OC)cc(C2=Cc3ccccc3C(CC(=O)c3ccco3)N2c2ccc(-c3cnc(OC)nc3)cc2)c1 (stereo not given) | 16.7% |
| CC1Sc2ccc(S(=O)(=O)CCC(=O)NCc3ccccc3Cl)cc2NC1=O (stereo not given) | 0.42% |
| O=C(Oc1ccc(-c2nc(-c3ccccn3)no2)cc1)c1ccccc1 | 92.9% (active) |
| COc1nc(N(C)C)nc(N2CC(=O)N(CCNS(=O)(=O)c3ccc(C)cc3)C2=N)n1 | -3.28% |
| Cc1cccc(C)c1NC(=O)CCS(=O)(=O)c1cccc2nsnc12 | -23.2% |
| CCn1cc(CN2CCCC(CNS(=O)(=O)Cc3ccccc3)C2)cn1 (stereo not given) | 1.85% |
| CCc1nccn1CCC(=O)N1CCCC(N2CCN(c3ccccc3F)CC2)C1 (stereo not given) | -3.5% |
| O=C1CCC(=O)N1c1ccc(NCCc2ccccc2F)c([N+](=O)[O-])c1 | -12.8% |
| O=C(NC1CCN(S(=O)(=O)c2ccc(F)cc2)CC1)c1ccccc1 | -13.3% |
| C[C@H](CO)N1C[C@H](C)[C@H](CN(C)C(=O)Nc2ccc(C(F)(F)F)cc2)Oc2c(NC(=O)c3ccncc3)cccc2C1=O | 7.86% |
| CCCC(NC(=O)c1ccco1)c1nc2ccccc2[nH]1 (stereo not given) | 19.6% |
| CC(C)(C)c1ccc(Cn2nnc3c(=O)[nH]c(C4CCCN(C(=O)c5ccco5)C4)nc32)cc1 (stereo not given) | 25.6% |
| Cc1ccc2c(c1)N(CC(=O)N1CCC(O)CC1)C(=O)CO2 | 33.3% |
| O=C1c2ccccc2C(=O)N1CC1c2ccccc2CCN1S(=O)(=O)c1ccccc1 (stereo not given) | 4.13% |
| COc1cc(/C=C(/NC(=O)c2ccc(Cl)cc2Cl)C(=O)O)cc(OC)c1OC | 15.3% |
| C=CCn1c(C)cc(C2=NNC(=NCC)SC2)c1C | 107% (active) |
| CCc1ccc(NC(=O)Nc2ccncc2)cc1 | -5.44% |

| SMILES | inhibition |
| --- | --- |
| Cc1cc(Br)cn2c(Cc3ccccc3C(F)(F)F)c(-c3ccc(Cl)cc3)nc12 | 26.9% |
| Nc1ccccc1/C=N\N=C/c1ccccc1N | -29.4% |
| CC(=O)C1C(c2ccc(Cl)cc2)c2c(n[nH]c2C)CC1(C)O (stereo not given) | -9.34% |
| CCC1CCCCN1C(=O)Nc1cccc(NC(=O)N2CCCCC2CC)c1 (stereo not given) | -4.07% |
| CCOc1ccc(CCN2C(=O)C(=O)N([C@@H](Cc3ccc(O)cc3)CN3CCC[C@H]3CN3C(=O)C(=O)NC[C@@H]3CC(C)C)C[C@@H]2Cc2ccccc2)cc1 | 20.7% |
| O=C(NCCCO)c1cc2c([nH]c3ccccc32)c(-c2ccc(F)cc2)n1 | 54.8% (active) |
| CC[C@H]1CN2CCc3cc(OC)c(OC)cc3[C@@H]2C[C@@H]1C[C@H]1NCCc2cc(OC)c(OC)cc21 | 98% (active) |
| CN(C)c1ccc2c(=O)[nH][nH]c(=O)c2c1 | -6.35% |
| Cc1cccc(NC(=O)/C=C/c2ccc3c(c2)OCO3)n1 | 23.5% |
| CC(Sc1nncn1C)C(=O)NCCC1=CCCCC1 (stereo not given) | -1.74% |
| CC(C)NS(=O)(=O)c1ccc(NC(=O)c2cccnc2)cc1 | -3.3% |
| CC(CO)NCC12CC3CC(CC(C3)C1)C2 (stereo not given) | 13.3% |
| CC(=O)c1c(C)[nH]c(C(=O)OCC(=O)Nc2sc3c(c2C#N)CCCC3)c1C | 64.3% (active) |
| COc1ccc(OC)c(-c2csc(NC(=O)C3=NNC(=O)CC3)n2)c1 | -2.91% |
| CCC(=O)N(Cc1cc2ccccc2[nH]c1=O)c1ccc(OC)cc1 | -8.72% |
| CNC(=O)c1ccsc1NC(=O)c1ccc(S(=O)(=O)N2CCc3ccccc32)cc1 | 54.5% (active) |
| O=C(Nc1nc2ccc([N+](=O)[O-])cc2s1)c1ccc(S(=O)(=O)N2CCCc3ccccc32)cc1 | 64.6% (active) |
| N/C(=N\OC(=O)Nc1ccccc1)c1ccno1 | -22.1% |
| CC(C)C[C@H]1CNC(=O)C(=O)N1C[C@H]1CCCN1C[C@H](Cc1ccc(O)cc1)N1C[C@H](CC(C)C)N(CC2CCCCCC2)C(=O)C1=O | 1.64% |
| Cc1ccc(C(=O)/C=C/Nc2ccc(S(=O)(=O)Nc3onc(C)c3C)cc2)cc1 | -32% |
